This is one part of a sample in which hits are shown more often than they occur.
Dicer processing = inhibitors of human Dicer processing of pre-microRNA; Q9UPY3; cat-ELCCA pre-miR-21 Dicer processing, chemiluminescence; active compounds read high; z-score at 25 µM; 6% of 47,000 active; AID 1347074; in the data active means z-score above about 3, passing the limit was not always enough;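 further: plate controls were vehicle for no effect and no enzyme for full effect; higher signal means more uncleaved substrate so more Dicer inhibition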
Target sequence (Q9UPY3 whole entry, looked up): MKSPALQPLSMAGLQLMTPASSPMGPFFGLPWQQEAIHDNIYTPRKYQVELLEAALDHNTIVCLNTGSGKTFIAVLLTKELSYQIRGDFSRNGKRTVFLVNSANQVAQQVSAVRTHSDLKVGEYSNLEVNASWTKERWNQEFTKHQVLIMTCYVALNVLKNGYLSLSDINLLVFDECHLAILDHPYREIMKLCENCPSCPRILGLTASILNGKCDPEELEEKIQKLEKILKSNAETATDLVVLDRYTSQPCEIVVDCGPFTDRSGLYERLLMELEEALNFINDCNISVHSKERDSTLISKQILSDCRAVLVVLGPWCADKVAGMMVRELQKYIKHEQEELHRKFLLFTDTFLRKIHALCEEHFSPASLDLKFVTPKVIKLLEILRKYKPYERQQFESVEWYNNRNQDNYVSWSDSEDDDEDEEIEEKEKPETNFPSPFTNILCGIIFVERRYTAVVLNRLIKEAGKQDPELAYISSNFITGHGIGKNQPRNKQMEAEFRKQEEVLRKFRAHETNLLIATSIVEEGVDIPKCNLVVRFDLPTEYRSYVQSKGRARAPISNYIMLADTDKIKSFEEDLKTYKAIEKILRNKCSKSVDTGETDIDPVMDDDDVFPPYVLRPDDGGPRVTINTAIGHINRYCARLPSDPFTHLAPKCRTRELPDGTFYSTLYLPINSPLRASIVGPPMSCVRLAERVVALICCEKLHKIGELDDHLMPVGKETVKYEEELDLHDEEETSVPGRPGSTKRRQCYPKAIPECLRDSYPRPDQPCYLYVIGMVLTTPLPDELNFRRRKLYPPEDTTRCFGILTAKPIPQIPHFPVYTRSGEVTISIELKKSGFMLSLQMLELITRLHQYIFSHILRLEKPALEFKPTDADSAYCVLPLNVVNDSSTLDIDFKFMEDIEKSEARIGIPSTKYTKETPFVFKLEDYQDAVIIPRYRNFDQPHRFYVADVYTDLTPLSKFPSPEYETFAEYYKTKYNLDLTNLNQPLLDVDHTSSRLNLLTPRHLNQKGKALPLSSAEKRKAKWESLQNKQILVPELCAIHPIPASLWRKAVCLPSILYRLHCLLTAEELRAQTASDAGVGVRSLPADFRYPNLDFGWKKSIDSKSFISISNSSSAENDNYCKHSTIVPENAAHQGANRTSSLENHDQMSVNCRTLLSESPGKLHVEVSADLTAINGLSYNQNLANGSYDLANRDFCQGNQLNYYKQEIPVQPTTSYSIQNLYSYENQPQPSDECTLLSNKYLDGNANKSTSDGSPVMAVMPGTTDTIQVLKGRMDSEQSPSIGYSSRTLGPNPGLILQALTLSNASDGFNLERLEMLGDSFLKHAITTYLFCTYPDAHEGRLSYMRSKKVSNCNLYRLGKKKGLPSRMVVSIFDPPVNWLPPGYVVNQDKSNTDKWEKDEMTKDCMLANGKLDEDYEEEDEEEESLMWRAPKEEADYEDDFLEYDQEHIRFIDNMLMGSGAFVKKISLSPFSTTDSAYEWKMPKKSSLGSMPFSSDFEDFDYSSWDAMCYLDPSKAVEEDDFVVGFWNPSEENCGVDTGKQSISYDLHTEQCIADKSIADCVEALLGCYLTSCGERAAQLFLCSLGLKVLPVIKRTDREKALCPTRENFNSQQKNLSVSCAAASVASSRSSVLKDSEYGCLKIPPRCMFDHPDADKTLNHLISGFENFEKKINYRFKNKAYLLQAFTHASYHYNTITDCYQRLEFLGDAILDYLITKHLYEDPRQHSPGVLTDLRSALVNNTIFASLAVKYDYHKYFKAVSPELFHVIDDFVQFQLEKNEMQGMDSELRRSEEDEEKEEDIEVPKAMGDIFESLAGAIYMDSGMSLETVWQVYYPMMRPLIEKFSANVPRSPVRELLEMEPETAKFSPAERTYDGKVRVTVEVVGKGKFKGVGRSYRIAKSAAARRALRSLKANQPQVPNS
* = called active by the depositor.

SMILES	Dicer processing
Cc1ccc(F)cc1NC(=O)Nc1cc(C(C)(C)C)nn1C	4*
O=C(Oc1ccc2c(=O)c(-c3ccccc3Cl)coc2c1)c1cccs1	0.61
CCOC(=O)C(C)c1ccc2cc(OC)ccc2c1 (centres undefined)	4.6*
CC(=O)Nc1ccc(C(C)C)cc1Br	-0.07
Cc1ccnc(NS(=O)(=O)c2ccccc2)c1	1.5
COc1cc(C2CC(=O)NC(SCc3ccccc3)=C2C#N)cc(Br)c1O (centres undefined)	0.57
CSc1nc(-c2cccnc2)nc(N)c1C#N	0.23
Cn1c(=O)c2c(nc(NC3CCCCC3)n2Cc2ccccc2)n(C)c1=O	3.6*
COc1cccc(Cn2c(-c3nonc3N)nc3ccccc32)c1	4.2*
COc1ccc(N2C(=O)N(c3ccc(OC)cc3)C3CS(=O)(=O)CC32)cc1 (centres undefined)	3.9*
CN(CCOC(=O)c1cc2ccccc2o1)C(C)(C)C	2.7
O=C(CN1C(=O)c2ccccc2S1(=O)=O)c1ccccc1	-1.1
CCOc1ccc(C2c3c(oc4ccc(C)cc4c3=O)C(=O)N2Cc2ccc3c(c2)OCO3)cc1 (centres undefined)	0.86
Cc1ccc(S(=O)(=O)NC2=NCN(Cc3ccco3)CN2)cc1	0.9
CSc1n[nH]c(NC(=O)c2ccc(C(C)(C)C)cc2)c1-c1ccccn1	1.4
CC1=C(C(=O)OC2CCCCC2)C(c2ccccc2OC(C)C)C2=C(CCCC2=O)N1 (centres undefined)	0.07
CCOC(=O)CSc1sc(C(C)=O)cc1[N+](=O)[O-]	-2
Cn1c(N/N=C/c2ccc3ccccc3n2)nc2c1c(=O)n(Cc1ccccc1Cl)c(=O)n2C	0.33
O=C1C2ON(c3ccccc3)C(c3ccco3)C2C(=O)N1c1ccccc1 (centres undefined)	3.5*
CCSc1nccc(C(F)(F)F)c1C(=O)N(CC)c1c(C)cccc1C	-0.77
CCOC(=O)C1CCN(C(=O)Nc2ccc(F)cc2F)CC1	-0.78
CN=C1SC(CC(=O)O)C(=O)N1C (centres undefined)	20*
Cc1cc(C)nc(SCCc2ccncc2)n1	3.6*
O=C1C(=O)N(Cc2ccc(Cc3ccc(CN4C(=O)C(=O)c5ccccc54)cc3)cc2)c2ccccc21	-1.3
Cc1ccc(S(=O)(=O)NCCC2=CCCCC2)cc1	1.2
SMILES	Dicer processing
O=C(Oc1cccc2cccnc12)c1ccc2c(c1)-c1ccccc1C2=O	-0.05
COc1cccc(NC(=O)c2cc(C)n(Cc3cccs3)c2C)c1	-0.64
O=C(CC1(O)C(=O)N(CCc2ccccc2)c2ccc(Br)cc21)c1cccs1 (centres undefined)	3
O=C(Nc1ccc(Br)cc1C(F)(F)F)C(F)(F)F	-1.1
Cc1ccc(S(=O)(=O)NC2=NCN(CCc3ccccc3)CN2)cc1	-1.2
Cc1nnc(N2C(=O)c3oc4ccccc4c(=O)c3C2c2cccc(Br)c2)s1 (centres undefined)	0.8
O=C1C(=O)N(CCN2CCOCC2)C(c2cccnc2)/C1=C(\O)c1ccc(Br)cc1 (centres undefined)	0.02
CCNC(=O)N(C)c1nncnc1C(=O)NC	4.5*
COc1ccc(-c2cc(-c3ccccc3O)[nH]n2)cc1	4.6*
O=C1C2=C(NC(=S)NC2c2ccccc2)c2ccccc21 (centres undefined)	-0.71
Cc1ccc(/C=C2/N=C(c3ccccc3)NC2=O)cc1	-0.29
Cc1oc2ccc(NS(=O)(=O)c3cccc4ccccc34)cc2c1C(=O)OC(C)C	0.64
COc1cccc(-c2nc(-c3ccncc3)no2)c1OC	2.5
O=c1c(-c2nc3ccccc3s2)coc2c(CN3CCCCC3)c(O)ccc12	0.4
CCCS(=O)(=O)N1CCN(C2CCN(C(=O)OCC)CC2)CC1	-1.1
CNc1ccc(Cl)cc1C(=O)Nc1nnc(C)s1	-0.08
C=CCNc1oc(-c2ccc(F)cc2)nc1C#N	-0.55
O=C(Nc1ncc(Cc2ccc(Cl)cc2)s1)c1cc2ccccc2c(=O)o1	-0.71
Cc1ccc(-c2nc(N)sc2-c2ccccc2)cc1	3.1*
O=C(O)c1cnn2c1NC(c1ccc(Br)cc1)CC2C(F)(F)F (centres undefined)	2.6
CCOC(=O)C1=NN(c2ccc(C)cc2)C2C(=O)N(c3ccc(Br)cc3)C(=O)C12 (centres undefined)	1.2
CC(C)(C)NC(=O)Cn1c(=O)oc2ccc(Cl)cc21	-1
Cc1ccc(C2CC(C(F)(F)F)n3nc(C(=O)NCc4c(C)nn(C)c4C)c(Cl)c3N2)cc1 (centres undefined)	-1.2
C#CCSc1nc(C)c2cc(OC)ccc2n1	1.6
N#Cc1c(-c2cccnc2)[nH]c(=S)[nH]c1=O	-0.38
SMILES	Dicer processing
COC(=O)c1cc(NC(=O)c2ccc([N+](=O)[O-])o2)cc(C(=O)OC)c1	1.5
O=c1[nH]cnc2c1cnn2-c1ccc(F)cc1	1.3
CCOC(=O)N1CCc2c(sc(N)c2C#N)C1	-0.06
CCCn1c(SCCO)nc2c1c(=O)[nH]c(=O)n2C	-0.29
COc1ccc(CC(=O)NCc2cc(C)oc2C(F)(F)F)cc1OC	0.59
O=S(=O)(Nc1ncccn1)c1ccc(C(F)(F)F)cc1Cl	3*
CC1=CC(C)(C)Nc2ccc(OC(=O)c3cccc(Br)c3)cc21	3.1*
CSc1nc(COc2ccccc2Cl)nc(N)c1C#N	-2.1
CS(=O)(=O)NCc1ccccc1	2.2
Cc1ccc(CN2C(=O)C(O)(CC(=O)c3cccs3)c3cc(Cl)ccc32)cc1 (centres undefined)	1.4
C=CCOc1ccc(C2C(C#N)=C(N)Oc3cc(O)ccc32)cc1Cl (centres undefined)	13
N#Cc1cc2c(nc1SCC(=O)Nc1ccc(F)cc1)CCC2	0.93
O=C(c1cc2n(n1)C(C(F)(F)F)CC(c1ccc(Cl)cc1)N2)N1CCOCC1 (centres undefined)	0.29
COC(=O)c1cn(C(=O)COc2ccc(Cl)cc2)c2ccccc12	0.02
O=C(OCc1nccn1Cc1ccc(Cl)cc1)c1ccc(Cl)cc1	-1.4

Screening results as filed in PubChem BioAssay.
